Values joined by “and” are separate entries in the source; they are usually repeats but may differ in a detail not shown here. Equal entries are not always repeated. Inconclusive results are not listed. Entries that show only a call come without a potency. Active and inactive are the calls of the source. Unless noted, calls come from the whole dose curve; as a rule, active = well fitted curve in the direction sought with a large enough effect; inconclusive = small, poorly fitted or top-dose-only effect, or another doubt; inactive = no such curve, though single readings can be large; an effect the other way counts as inactive or inconclusive.
How the values were obtained:
[1] = target: Cytochrome P450 2C9 (Homo sapiens) (UniProt P11712); test: qHTS for inhibitors of CYP2C9 against the NCATS DSHEA and TCM libraries (AID 1919973);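 note: luminogenic pro-luciferin CYP2C9 substrate turned into luciferin with NADPH regeneration; series mostly up to about 34 µM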
Cytochrome P450 2C9 (Homo sapiens), sequence (P11712 whole entry, looked up, canonical isoform): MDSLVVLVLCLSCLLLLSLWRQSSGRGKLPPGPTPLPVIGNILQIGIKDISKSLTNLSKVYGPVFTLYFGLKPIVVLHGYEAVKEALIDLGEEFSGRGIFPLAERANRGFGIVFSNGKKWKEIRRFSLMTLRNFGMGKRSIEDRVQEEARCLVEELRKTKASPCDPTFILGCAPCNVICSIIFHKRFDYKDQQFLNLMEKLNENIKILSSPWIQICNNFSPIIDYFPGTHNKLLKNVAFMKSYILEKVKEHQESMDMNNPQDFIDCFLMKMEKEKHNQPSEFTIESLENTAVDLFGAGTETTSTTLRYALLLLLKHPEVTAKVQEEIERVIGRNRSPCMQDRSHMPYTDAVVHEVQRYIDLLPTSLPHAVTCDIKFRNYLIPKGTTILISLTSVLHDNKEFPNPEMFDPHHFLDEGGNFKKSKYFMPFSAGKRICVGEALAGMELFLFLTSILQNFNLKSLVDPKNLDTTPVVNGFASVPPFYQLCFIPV
Method in brief: (§1)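 Concentration-response screening with isoform-matched pro-luciferin substrates. The CYP reaction was initiated by NADPH regenerating solution and ran 30-45 min in darkness at room temperature.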

[2] = target: Cytochrome P450 2C19 (Homo sapiens) (UniProt P33261); test: qHTS for inhibitors of CYP2C19 against the NCATS DSHEA and TCM libraries (AID 1919974);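 note: luminescence from luciferin released by CYP2C19 oxidation of a pro-luciferin substrate; potency is the fitted concentration of half-maximal effect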
Cytochrome P450 2C19 (Homo sapiens), sequence (P33261 whole entry, looked up): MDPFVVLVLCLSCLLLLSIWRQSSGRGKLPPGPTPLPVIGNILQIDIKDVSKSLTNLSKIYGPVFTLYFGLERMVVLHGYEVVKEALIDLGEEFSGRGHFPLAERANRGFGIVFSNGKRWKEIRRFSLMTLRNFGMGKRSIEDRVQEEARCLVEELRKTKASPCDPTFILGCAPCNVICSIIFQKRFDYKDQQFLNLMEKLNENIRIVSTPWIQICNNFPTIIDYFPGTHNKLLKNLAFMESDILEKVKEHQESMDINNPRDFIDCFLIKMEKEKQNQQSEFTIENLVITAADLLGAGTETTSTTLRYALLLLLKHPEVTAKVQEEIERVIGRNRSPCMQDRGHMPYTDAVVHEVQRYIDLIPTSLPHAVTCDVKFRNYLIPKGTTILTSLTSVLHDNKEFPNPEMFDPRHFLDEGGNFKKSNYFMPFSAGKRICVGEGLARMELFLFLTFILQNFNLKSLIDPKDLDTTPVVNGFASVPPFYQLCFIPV
Method in brief: as §1

[3] = KB-3-1 P-gp reporter qHTS against the NCATS DSHEA and TCM libraries (AID 1919975)
Text: (§2) Assay Development and Screening Technology Laboratory (ADST)
(§3) National Center for Advancing Translational Sciences (NCATS), Rockville, MD
(§4) National Institute of Health (NIH), Bethesda, Maryland
(§5) Dietary Supplements and Natural Products have minor oversight of their safety and efficacy. We assembled a collection of Dietary Supplements and Natural Products (DSNP) as well as Traditional Chinese Medicinal (TCM) Plant extracts, which were screened against an in vitro panel of assays, including a liver cytochrome p450 enzyme panel, CAR/PXR signaling pathways, and P-gp transporter assays, to assess their activity. This pipeline facilitated the interrogation of Natural Product-Drug Interaction (NaPDI) through prominent metabolizing pathways. In addition, we compared the activity profiles of the DSNP/TCM substances with those of an approved drug collection. Many of the approved drugs have well-annotated mechanisms of action (MOA) while the MOAs for most of the DSNP and TCM samples remain unknown. Based on the premise that compounds with similar activity profiles tend to share similar targets or MOA, we clustered the library activity profiles to identify overlap with the NCATS Pharmaceutical Collection to predict the MOAs of the DSNP/TCM substances. Overall, we highlight four significant bioactivity profiles (measured by p-values) as examples of this prediction. To assess broad cytotoxicity, we employed screening against a HepG2 cell line. In addition, transporter-mediated drug interactions are utilized in the characterization of DDIs using a P-glycoprotein (P-gp) assays. To profile potential P-gp activity, a differential cell viability was measured against two cell lines: a parental KB-3-1 human cervical adenocarcinoma cell line and the drug-resistant subline KB-8-5-11 that overexpresses P-gp.
(§6) To this end, we profiled both collections for potential CAR and/or PXR activity, employing a previously published 1536-well qHTS assay.
(§7) [1] Lee TD, et al. A High-Throughput Screen of a Library of Therapeutics Identifies Cytotoxic Substrates of P-glycoprotein. Mol Pharmacol. Nov 2019;96(5):629-640. doi:10.1124/mol.119.115964
(§8) PROTOCOL TABLE (as described by Inglese J, Shamu CE and Guy RK. 2007)
(§9) SEQUENCE No. (e.g., 1, 2, 3, etc.); PARAMETER (e.g., Cells, Incubation, Reagent, etc.); VALUE; DESCRIPTION.
1; Cells; 5 uL; KB-3-1 cells, white solid-bottom tissue treated Greiner plate.
2; Incubation; 4 hrs; 37C, 95% humidity, 5% CO2.
3; Compounds and control; 23 nL; Kalypsis pin tool (Wako USA) equipped with a 1536-well pin head to transfer to the assay plates.
4; Incubation; 72 hrs; 37C, 95% humidity, 5% CO2.
5; Reagent; 2.5 uL; CellTiter-Glo.
6; Centrifuge; 1000 RPM; 15 seconds.
7; Incubation; 30 min; room temperature.
8; Read; Luminescence; ViewLux plate reader.
(§10) NOTES (numbers refer to Sequence numbers above)
1. Cell line KB-3-1 and its colchicine-selected, P-gp-overexpressing subline KB-8-5-11 were maintained in DMEM (Thermofisher catalog #11965) with 10% FBS and 1% penicillin/streptomycin at 37C in 5% CO2. For the screen, assay medium was identical to culture medium. Briefly, 5 uL of cells at 1 x 10^5 cells/mL (500 cells/well) were dispensed into a 1536-well white solid-bottom tissue treated plate (Greiner Bio-One) using a Multidrop Combi dispenser.
2. Plates were incubated at 37C, 95% humidity, 5% CO2 for ~4 hours to allow for cell attachment.
3. Compounds and intraplate control (Bortezomib; final concentration range 228 pM - 7.5 uM) were transferred (16 nL) via pintool (Wako Automation), for a final concentration of 15.6 nM - 30.0 uM (most substances).
4. Plates were incubated for ~72 hours at 37C, 95% humidity, 5% CO2.
5. Plates were then dispensed with 2.5 uL of CellTiter-Glo.
6. The assay plates were centrifuged for 15 seconds at 1,000 RPM's.
7. The plates were incubated for 30-minute at room temperature.
8. Luminescence intensity was detected using a PerkinElmer ViewLux microplate reader.
[…]

[4] = qHTS Counterscreen for compound interference against the NCATS DSHEA and TCM libraries (AID 1919978); settings: firefly luciferase detection reagent interference, luminescence;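 note: compounds preincubated with 1 µM D-luciferin or buffer before detection reagent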
Method in brief: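 Luminescence counterscreen for detection-kit interference: compounds at 19.5 nM–39.8 uM final, 15 min RT with 1 uM D-luciferin or buffer only; detection reagent added, 30 min RT, then read.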

[5] = Dual reporter qHTS for agonist of Pregnane X Receptor (hPXR) against the NCATS DSHEA and TCM libraries: Fluorescence readout (AID 1920058)
Method in brief: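 Cells were plated at 2000 per well and allowed to attach for 5 h. Test substances were pinned in and incubated roughly 24 h. CellTiter-Fluor was then added and fluorescence measured after 1 h.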

[6] = target: Nuclear receptor subfamily 1 group I member 2 (Homo sapiens) (UniProt O75469); test: Dual reporter qHTS for agonist of Pregnane X Receptor (hPXR) against the NCATS DSHEA and TCM libraries: Luminescence readout (AID 1920059)
Nuclear receptor subfamily 1 group I member 2 (Homo sapiens), sequence (O75469 whole entry, looked up): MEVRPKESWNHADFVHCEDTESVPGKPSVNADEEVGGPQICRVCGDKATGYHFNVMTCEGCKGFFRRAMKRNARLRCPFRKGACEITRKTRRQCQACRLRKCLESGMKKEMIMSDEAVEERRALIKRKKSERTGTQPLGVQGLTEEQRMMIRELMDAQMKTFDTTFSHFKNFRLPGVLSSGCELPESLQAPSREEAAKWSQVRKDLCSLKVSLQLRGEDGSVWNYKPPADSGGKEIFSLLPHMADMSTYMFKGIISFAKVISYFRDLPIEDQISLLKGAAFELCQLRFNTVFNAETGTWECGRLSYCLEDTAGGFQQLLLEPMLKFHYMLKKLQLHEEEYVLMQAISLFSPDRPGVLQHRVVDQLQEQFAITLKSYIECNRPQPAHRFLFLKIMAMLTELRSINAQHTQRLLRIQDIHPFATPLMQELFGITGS
Method in brief: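 Luminescent PXR reporter read (ONE-Glo) after a CellTiter-Fluor viability read, following 24 h, 37C treatment of HepG2 cells stably carrying hPXR-Luc.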

[7] = target: Nuclear receptor subfamily 1 group I member 2 (Homo sapiens) (UniProt O75469); test: Dual reporter qHTS for antagonist of Pregnane X Receptor (hPXR) against the NCATS DSHEA and TCM libraries: Luminescence Readout (AID 1920060);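 note: HepG2 cells carrying hPXR luciferase reporter stimulated with rifampicin at 2 µM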
Text: as §2, §3, §4, §5, §6, §7
For PXR luciferase reporter gene assays, we used hPXR-LucHepG2cells provided by Dr. Taosheng Chen (Department of Chemical Biology and Therapeutics, St. Jude Children's Research Hospital). Cells were cultured in EMEM supplemented with 10% fetal bovine serum, 100U/mL penicillin and 100ug/mL streptomycin, and 500ug/mL of geneticin.
as §8, §9
1; Cells; 5 uL; hPXR-LucHepG2; white solid-bottom Greiner plate.
2; Incubation; 5h; 37C, 95% humidity, 5% CO2
3; Compounds and control; 23 nL; Kalypsis pintool (Wako USA).
4; Reagent; 1uL; rifampicin (RIF) in the antagonist mode.
6; Reagent; 1 uL; CellTiter-Fluor detection reagent.
7; Incubation; 1 hr; 37C, 5% CO2.
8; Read; Fluorescence; ViewLux plate reader.
9; Reagent; 4 uL; ONE-Glo Luciferase detection reagent.
10; Incubation; 30 min; room temperature.
11; Read; Luminescence; ViewLux plate reader.
as §10
1. Briefly, 5uL of hPXR-LucHepG2 cells in phenol red-free DMEM containing 5% charcoal-stripped FBS, 1 mM sodium pyruvate (Invitrogen), 2 mM L-glutamine (Invitrogen), and 100 U/mL penicillin and 100ug/mL streptomycin were dispensed using a BioRAPTR FRD at 4 x 10^5cells/mL (2000cells/well) in tissue culture-treated 1536-well white assay plates (GreinerBio-One).
2. Plates were incubated for 5h at 37C, 95% humidity, and 5% CO2 to allow for cell attachment.
3. Compounds (final concentration for most substances ranged from 15.6 nM to 45.9uM), positive SPA70 (final concentration range of 2.8 nM to 92uM for the antagonist mode), and cytotoxicity control tetraoctyl ammonium bromide (final concentration of 92uM) were transferred (23 nL) via pintool (Wako Automation).
4-5. […]

[8] = Dual reporter qHTS for antagonist of Pregnane X Receptor (hPXR) against the NCATS DSHEA and TCM libraries: Fluorescence Readout (AID 1920061)
Method in brief: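 In antagonist mode, 2 uM rifampicin was added to hPXR-Luc HepG2 cells alongside test substances, incubated 24 h at 37 C; luminescence gave reporter activity, and CellTiter-Fluor fluorescence (405/540 nm) gave viability.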

[9] = qHTS drug screen for cell cycle checkpoint inhibitors in PARPi-resistant BRCA-mutant ovarian cancer cell lines. (AID 1963452; calls by dose curve); settings: PEO1/OlaR viability, CellTiter-Glo luminescence, 96 h, stronger effect = lower value
Method in brief: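 PEO1, PEO4 and PEO1/OlaR ovarian cancer cells, 600 per well, exposed 96 h at 37C to a dilution series. Viability read by CellTiter-Glo luminescence, normalized to DMSO and empty wells; activity summarized as Z-AUC.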

[10] = target: Cytochrome P450 1A2 (Homo sapiens) (UniProt P05177); test: qHTS for inhibitors of CYPIA2 against the NCATS DSHEA and TCM libraries (AID 1919976); note: potency is the fitted concentration of half-maximal effect
Cytochrome P450 1A2 (Homo sapiens), sequence (P05177 whole entry, looked up): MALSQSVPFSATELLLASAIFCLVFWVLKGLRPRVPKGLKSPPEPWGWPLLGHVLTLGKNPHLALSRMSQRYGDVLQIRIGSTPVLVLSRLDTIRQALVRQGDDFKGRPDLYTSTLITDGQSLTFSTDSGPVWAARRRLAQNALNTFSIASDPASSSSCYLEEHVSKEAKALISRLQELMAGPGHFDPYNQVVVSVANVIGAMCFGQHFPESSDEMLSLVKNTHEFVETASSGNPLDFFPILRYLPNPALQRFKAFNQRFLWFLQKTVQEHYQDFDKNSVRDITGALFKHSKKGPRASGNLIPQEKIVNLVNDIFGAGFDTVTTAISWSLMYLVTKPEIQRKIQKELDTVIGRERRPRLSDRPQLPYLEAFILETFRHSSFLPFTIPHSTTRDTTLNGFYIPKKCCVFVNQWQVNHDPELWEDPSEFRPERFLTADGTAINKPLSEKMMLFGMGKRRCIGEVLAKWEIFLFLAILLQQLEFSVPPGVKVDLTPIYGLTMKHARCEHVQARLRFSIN
Method in brief: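 Enzyme and pro-luciferin substrate, or substrate alone as no-enzyme background, are pre-incubated with test samples for 15 min at room temperature. NADPH regeneration system (1x final) initiates a 30-45 min dark reaction; luciferase detection reagent follows before luminescence reading.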

[11] = measured here: PEO1 parental Z-AUC

CC(C)=CCC[C@](C)(O[C@@H]1O[C@H](CO[C@@H]2O[C@H](CO)[C@@H](O)[C@H](O)[C@H]2O)[C@@H](O)[C@H](O)[C@H]1O)C1CC[C@]2(C)[C@@H]1[C@H](O)CC1[C@@]3(C)CC[C@H](O[C@@H]4O[C@H](CO)[C@@H](O)[C@H](O)[C@H]4O[C@@H]4O[C@H](CO)[C@@H](O)[C@H](O)[C@H]4O)C(C)(C)[C@@H]3CC[C@]12C (some centres not stated)
outcome [1]: inactive | Potency [2]: 1000 nM (active) | outcome [3]: inactive | max response [4]: -2.77% (inactive) | outcome [5]: inactive | outcome [6]: inactive | outcome [7]: inactive | outcome [8]: inactive

C[C@H]1Oc2cc(cnc2N)-c2c(nn(C)c2C#N)CN(C)C(=O)c2ccc(F)cc21
Z-AUC [9]: 0.784 (inactive) and 2.21 (inactive) | Z-AUC [9, 11]: -0.00425 and 0.761 | Z-AUC ([9]; measured here: PEO4 Z-AUC): -0.356 and 0.596

CCNC(=O)Nc1ncc(-c2cc(-c3c(C)cc(OC)cc3C)nc(-c3cnccn3)n2)s1
Z-AUC [9]: 0.457 (inactive) | Z-AUC [9, 11]: 1.44 | Z-AUC ([9]; measured here: PEO4 Z-AUC): 1.47

CC(C)=CCC(O)/C(C)=C/CO[C@@H]1O[C@H](CO)[C@@H](O)[C@H](O)[C@H]1O (some centres not stated)
Potency [2]: 2510 nM (active) | outcome [3]: inactive | Potency [10]: 3550 nM (active) | max response [4]: -4.77% (inactive) | outcome [5]: inactive | outcome [6]: inactive | outcome [7]: inactive | outcome [8]: inactive

— PubChem BioAssay (NCATS)
